Assay results taken from PubChem BioAssay AID900 (National Center for Advancing Translational Sciences (NCATS), 2007).
Values joined by “and” are separate entries in the source; they are usually repeats but may differ in a detail not shown here. Identical values can stand only once. The campaign covered roughly 75,000 compounds. About 20 (0.03%) were called active. Not shown: some 1% with an inconclusive outcome. Calls come from the whole dose curve; as a rule, active = well fitted inhibition curve with a large enough effect; inconclusive = small, poorly fitted or top-dose-only effect; inactive = flat fitted curve, though single readings scatter. Only a sample is shown. Square brackets hold non-standard residues; d marks the D form. Side chains are listed from the residue outwards. Peptide text beside a SMILES is read from it. * marks the point of attachment. X1 = CCC(C)C(N)C1=NC(C(=O)*)CS1; Orn = NCCC[CH](N)C(=O)O

Each compound was assayed against Caspase-1 (Homo sapiens) (UniProt P29466) (assay: qHTS Assay for Allosteric/Competitive Inhibitors of Caspase-1). Settings: Caspase-1 enzyme, Ac-WEHD-AFC fluorogenic rate; series mostly up to 57.5 µM.
Description: NIH Molecular Libraries Screening Centers Network [MLSCN]
NIH Chemical Genomics Center [NCGC]
PI Name: Dr. James Wells,
Dr. Enrique Perez-Paya, Dr.Janice Williams, Dr. Dennis Wolan, a person
The caspases (Cysteine Aspartyl Protease) comprise a related family of 14 dimeric proteases that are critical mediators of apoptosis (programmed cell death) and inflammation. The caspases represent an important class of drug targets for stroke, ischemia, cancer and inflammatory diseases. […] One goal of this project was to identify compounds that act as allosteric inhibitors via stabilizing the procaspase form of the enzyme. Previous work in Well's laboratory has shown that such allosteric inhibitors can be identified and these act by binding at the dimer interface of enzyme (Hardy, Lam et al., 2004).
The biochemical assay was configured using purified caspase 1 at a high enzyme concentration to promote formation of the homodimers and thus facilitate the identification of allosteric inhibitors. The overall goal was to identify reversible inhibitors with better drug-like properties than the currently available set of aspartyl-containing peptidomimetics that covalently bind the active site. Caspase 1 was assayed using the profluorescent substrate Ac-WEHD-AFC. After initiation of the assay with substrate the plates were rapidly read using an automated robotic system (Kalypsys, Inc.) to maintain consistent timing. A kinetic mode of detection was used where the initial rate was collected (estimated final product formation was ~10%). Compounds were screened as a concentration-titration series that ranged from 57 uM to 0.7 nM. Below is the protocol used for caspase 1.
NCGC Assay Protocol Summary:
Caspase 1 was prepared in buffer (50 mM HEPES pH 7.5, 50 mM KCl, 200 mM NaCl, 10 mM DTT, 0.1% CHAPS) at a concentration of 66.6 nM and 3 uL was dispensed to all wells using black solid Kalypsys 1536-well plates. 20 nL of DMSO containing compounds was added using a pin-tool (Kalypsys Inc.) to columns 5-48. Then 20 nL of DMSO solution from a control plate was added to columns 1-4. Controls were: Column 1, 16 point titration with each concentration in duplicate (1:1 dilutions in DMSO; final starting concentration was 57 uM) of the caspase 1 inhibitor Ac-WEHD-CHO (Alexis Biochemicals); Column 2, a 16 point titration with each concentration in duplicate of the free AFC fluorophore prepared in DMSO (Alexis Biochemicals), final starting was 40 uM; Column 3 neutral (DMSO only) control; Column 4: DMSO alone, to serve as a negative control (no substrate was added). Then 1 uL of 20 uM the substrate Ac-WEHD-AFC (Alexis Biochemicals) prepared in the same buffer was dispensed to all wells except columns 2 and 4 and the plates were immediately transferred (< 1 min) to the Viewlux. The plates were then exposed using 405 nm excitation/520 nm emission filters for 4 sec and read at 20 sec intervals for 3 min. Final enzyme concentration was 50 nM and the final substrate concentration was 5 uM.
Concentration-response curves were fitted to the data calculated from slope of the linear regression of fluorescent intensity versus time (the rate). The concentration-effect curves were then classified based on curve quality (r2), response magnitude and degree of measured activity. […] Inconclusive compounds had appreciable concentration-dependent effects on both the measured rate and the interpolated basal fluorescence intensity at the start of the reaction but where the basal fluorescent intensity was marginal (e.g. < 10-fold). Inconclusive compounds also encompass highly fluorescent compounds (>100-fold increases in fluorescent intensities values relative to controls) where artificial concentration-dependent decreases in the rate occurred at high compound concentrations due to fluorescent interferences.
Keywords: Caspase 1, proteases, profluorescent, MLSMR, MLSCN, NIH Roadmap, qHTS, NCGC
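Note: plate controls were vehicle for no effect and no substrate for full effect.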

Activity change, negative = inhibition, inactive:
COC(=O)[C@@H]1CC[C@H](C)[C@@H](c2ccc(C)cc2)N1C(=O)c1ccc(/C=N\O[C@@H](C)c2cn([C@H](CO)Cc3ccccc3)nn2)cc1 -0.293% [at 11.5 µM] and 3.03% [at 11.5 µM]
CO[C@H]1COC(=O)[C@@H](OCc2ccccc2)/C=C\[C@H](C)[C@@H](OC)COC(=O)[C@H](OCc2ccccc2)/C=C\[C@@H]1C -1.1% [at 11.5 µM]
CCOC(=O)N1CCN(C(=O)c2cn(C)c3ccc(S(=O)(=O)N4CCCC4)cc3c2=O)CC1
COC(=O)[C@@H]1C[C@@]2(O)[C@@H](O)[C@@H](O)[C@@H](O)C[C@H]2N1Cc1ccc(C)s1
C/C(Cl)=C\Cn1c(Nc2cccc(C)c2)nc2c1c(=O)n(C)c(=O)n2C
CC(C)[C@H]1CC[C@@H](C)C[C@H]1O
CCC(=O)Nc1nc(OC)cc(OC)n1
Nc1nc2c(nc(Cl)n2C2OC(CO)C(O)C2O)c(=O)[nH]1 (centres undefined)
CC(=O)OCC(=O)[C@@]1(O)CCC2C3CCC4=CC(=O)CC[C@@]4(C)[C@]3(F)C(O)C[C@]21C (some centres undefined)
O=c1c(O)c(-c2ccc(O)cc2)oc2ccccc12
C=CCn1c(SCc2cc(C(=O)OC)c(C)o2)nnc1-c1ccncc1
C[C@@H](c1ccccc1)N1C(=O)[C@H]2[C@H]3[C@H](O)[C@H](O)C/C(=N/OC[C@@H](O)COCc4ccco4)[C@@H]3CC[C@@H]2C1=O -0.613% [at 11.5 µM]
CCCCCCCCCCCCCCCC(=O)OC/C=C(C)/C=C/C=C(C)/C=C/C1=C(C)CCCC1(C)C
Cn1c(N)c(C(=O)COC(=O)c2cc(C(F)(F)F)nc3c(C(F)(F)F)cccc23)c(=O)n(C)c1=O
COc1cccc([C@H](O)Cn2cc(-c3ccc(CON=C(C)C)cc3)nn2)c1 -1.21% [at 11.5 µM]
CC1(C)OC2CC3C4CCC5=CC(=O)CCC5(C)C4(F)C(O)CC3(C)[C@]2(C(=O)CCl)O1 (some centres undefined)
CC(C)c1ccc(OCC(O)Cn2cnc3ccccc32)cc1 (centres undefined)
CCC(C)C(N)C1=NC(C(=O)NC(CC(C)C)C(=O)NC(CCC(=O)O)C(=O)NC(C(=O)NCCCCC2NC(=O)C(CC(N)=O)NC(=O)C(CC(=O)O)NC(=O)C(Cc3cnc[nH]3)NC(=O)C(Cc3ccccc3)NC(=O)C(C(C)CC)NC(=O)C(CCCN)NC2=O)C(C)CC)CS1 (stereo not drawn) (cyclo(DNK([Ile-Glu-Leu-X1])[Orn]IFH); configuration not given here)
COC(=O)[C@@H]1C[C@@]2(O)[C@H](O)[C@H](O)[C@H](O)C[C@H]2N1CC1CCCCC1
CCCN1[C@H](C(=O)OC)C[C@@]2(O)[C@@H](O)[C@@H](O)[C@@H](O)C[C@@H]12
CCOC(=O)N/N=C1/C[C@@H](O)[C@@H](O)[C@@H]2[C@@H]3C(=O)N(CC)C(=O)[C@H]3CC[C@H]12 0.333% [at 11.5 µM]
CSc1nnc2c(n1)OC(c1ccsc1)N(C(C)=O)c1ccccc1-2 (centres undefined)
COc1ccc(COC(=O)N/N=C2/C[C@@H](O)[C@@H](O)[C@@H]3[C@@H]4C(=O)N([C@@H](C)c5ccccc5)C(=O)[C@H]4CC[C@@H]23)cc1 -3.18% [at 11.5 µM]
C/C=C(/C)C(=O)OC1Cc2c(ccc3ccc(=O)oc23)OC1(C)C (centres undefined)
